From PubChem BioAssay
Calls of active or inactive are those of the source. Unless noted, how the calls were made is not given here.

Legend:
[1] = HepG2 liver cancer cell viability effects, profiling panel, resazurin fluorescence, 24 h, PK04 Diversity Set (AID 1172); conditions: higher = more signal
[2] = basal S. cerevisiae growth modulation, no modifier, primary screen, OD600, strain BY4716, 24 h, basal condition (AID 1173); conditions: OD600, 24 h, higher = more signal, called active from +8 up or from −8 down
[3] = MM1S myeloma cell viability, profiling panel, resazurin fluorescence, basal, 24 h, PK04 Diversity Set (AID 1174); conditions: higher = more signal, called active from +8 up or from −8 down;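 further: MM1S multiple myeloma cell line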
[4] = biological target: Dihydroorotate dehydrogenase (quinone), mitochondrial (Plasmodium falciparum (isolate 3D7)) (UniProt Q08210); test: PfDHODH enzyme inhibitors, primary screen, biochemical, C-terminal His tag, absorbance 600 nm (AID 1175); conditions: DCIP absorbance 600 nm, higher = more signal, called active from +8 up or from −8 down;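 further: recombinant parasite enzyme with a five histidine tag at its C terminus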
[5] = P. aeruginosa biofilm formation inhibitors, primary screen, strain PAO1, LB-PBS medium, absorbance 600 nm (AID 1176); conditions: P. aeruginosa PAO1 growth/biofilm, A600, 12 h; higher = more signal
[6] = S. cerevisiae RM11-1a growth modifiers, primary screen, strain RM11-1a, OD600, basal, 24 h (AID 1177); conditions: OD600, 24 h, higher = more signal, called active from +8 up or from −8 down;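 further: cultures grown under basal conditions with no added stressor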
[7] = E. coli acrAB mutant growth effects, primary screen, E. coli filamentation inducers, strain DRC39, OD650, 24 h (AID 1178); conditions: higher = more signal, called active from +8 up or from −8 down;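 further: growth measured as culture turbidity by optical density at 650 nm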
[8] = E. coli acrAB mutant growth effects, primary screen, E. coli filamentation inducers, strain DRC39, OD650, 48 h (AID 1179);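 further: screen aims at cell division blockers that make cells filament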; conditions: E. coli DRC39 delta-acrAB growth, higher = more signal, called active from +8 up or from −8 down
[9] = RPMI8226 myeloma cell viability, profiling panel, resazurin fluorescence, basal, 24 h, PK04 Diversity Set (AID 1180); conditions: higher = more signal;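 further: RPMI8826 multiple myeloma cell line at 5000 cells per well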
[10] = biological target: E3 ubiquitin-protein ligase XIAP (Homo sapiens) (UniProt P98170); test: XIAP binders, primary screen, biophysical, small-molecule microarray, fluorescence 635 nm (AID 1181); conditions: small-molecule microarray binding, higher = more signal;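 further: score merges 667 nm emission and signal to noise over triplicate slides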
[11] = system: XIP peptide (Xip251-270) binding; test: small-molecule binders of XIP peptide, primary screen, biochemical, small-molecule microarray, fluorescence 635/667 nm, 0.1 µg/mL protein (AID 1182); conditions: fluorescent protein binding, 635 nm, higher = more signal, called active from +8 up or from −8 down
XIP peptide (Xip251-270) = test: small-molecule binders of XIP peptide, primary screen, biochemical, small-molecule microarray, fluorescence 635/667 nm, 0.5 µg/mL protein (AID 1183); conditions: small-molecule microarray binding, fluorescence 635 nm; higher = more signal
[12] = Plasmodium falciparum growth inhibition, primary screen, strain 3D7, DAPI fluorescence, 100 nL (AID 1184);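 further: parasites grown inside human red blood cells in medium with human serum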; conditions: P. falciparum 3D7 growth, 3 d, higher = more signal
[13] = biological target: Homeobox protein Hox-A13 (Mus musculus) (UniProt Q62424); test: inhibitors of HoxA13-DNA binding, primary screen, biochemical, fluorescence polarization, labeled oligonucleotide (AID 1185); conditions: 15 min, higher = more signal, called active from +8 up or from −8 down
[14] = inhibitors of hydroxyurea-induced Chk1 phosphorylation, primary screen, imaging, HeLa, phospho-Chk1 antibody, percent positive cells (AID 1186); conditions: hydroxyurea-induced phospho-Chk1 immunofluorescence imaging, higher = more signal
[15] = inhibitors of hydroxyurea-induced Chk1 phosphorylation, primary screen, imaging, HeLa, phospho-Chk1 nuclear intensity (AID 1187); conditions: hydroxyurea-induced phospho-Chk1 immunofluorescence imaging, higher = more signal

Sequence of Dihydroorotate dehydrogenase (quinone), mitochondrial (Plasmodium falciparum (isolate 3D7)) (Q08210 whole entry, looked up): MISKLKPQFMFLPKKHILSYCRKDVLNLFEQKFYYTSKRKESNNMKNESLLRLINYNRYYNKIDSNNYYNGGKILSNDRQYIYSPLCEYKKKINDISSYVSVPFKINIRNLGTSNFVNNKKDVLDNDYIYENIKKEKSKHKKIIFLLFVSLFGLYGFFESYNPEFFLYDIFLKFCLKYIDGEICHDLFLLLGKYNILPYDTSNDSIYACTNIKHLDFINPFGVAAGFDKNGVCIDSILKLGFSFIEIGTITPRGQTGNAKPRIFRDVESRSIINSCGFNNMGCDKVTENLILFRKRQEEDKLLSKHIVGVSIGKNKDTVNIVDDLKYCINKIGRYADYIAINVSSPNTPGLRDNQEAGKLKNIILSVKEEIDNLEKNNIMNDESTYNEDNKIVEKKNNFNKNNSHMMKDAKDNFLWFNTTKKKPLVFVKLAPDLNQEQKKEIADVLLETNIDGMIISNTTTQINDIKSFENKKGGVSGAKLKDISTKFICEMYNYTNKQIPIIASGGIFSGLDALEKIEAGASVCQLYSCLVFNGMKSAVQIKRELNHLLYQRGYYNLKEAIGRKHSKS
Sequence of E3 ubiquitin-protein ligase XIAP (Homo sapiens) (P98170 whole entry, looked up): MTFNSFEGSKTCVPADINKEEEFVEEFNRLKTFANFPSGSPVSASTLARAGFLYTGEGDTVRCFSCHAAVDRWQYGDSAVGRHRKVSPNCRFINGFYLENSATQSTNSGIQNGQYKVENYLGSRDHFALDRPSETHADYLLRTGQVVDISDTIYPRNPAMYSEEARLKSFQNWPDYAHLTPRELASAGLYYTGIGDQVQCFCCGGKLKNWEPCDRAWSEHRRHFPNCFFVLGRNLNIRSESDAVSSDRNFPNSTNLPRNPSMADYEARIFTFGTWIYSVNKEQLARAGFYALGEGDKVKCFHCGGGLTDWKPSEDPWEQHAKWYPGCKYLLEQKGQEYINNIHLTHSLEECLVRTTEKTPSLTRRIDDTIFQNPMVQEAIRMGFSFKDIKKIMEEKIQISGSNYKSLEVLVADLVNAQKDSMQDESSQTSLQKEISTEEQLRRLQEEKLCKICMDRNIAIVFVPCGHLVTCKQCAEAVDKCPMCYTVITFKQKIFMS
Sequence of Homeobox protein Hox-A13 (Mus musculus) (Q62424 whole entry, looked up): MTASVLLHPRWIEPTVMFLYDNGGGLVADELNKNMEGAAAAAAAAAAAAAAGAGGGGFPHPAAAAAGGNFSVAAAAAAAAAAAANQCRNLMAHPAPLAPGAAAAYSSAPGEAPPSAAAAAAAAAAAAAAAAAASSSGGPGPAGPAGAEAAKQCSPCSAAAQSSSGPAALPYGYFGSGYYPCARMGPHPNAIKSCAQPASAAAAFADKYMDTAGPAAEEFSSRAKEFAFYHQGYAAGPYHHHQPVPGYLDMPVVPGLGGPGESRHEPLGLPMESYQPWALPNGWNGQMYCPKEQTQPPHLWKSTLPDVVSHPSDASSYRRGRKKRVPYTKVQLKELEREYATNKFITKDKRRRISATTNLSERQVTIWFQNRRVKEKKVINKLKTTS

SMILES | z-score [1] | z-score [2] | z-score [3] | composite z-score [4] | z-score [5] | z-score [6] | z-score [7] | z-score [8] | z-score [9] | composite z-score [10] | composite z-score [11] | composite z-score (XIP peptide (Xip251-270)) | z-score [12] | z-score [13] | z-score [14] | z-score [15]
CC(C)C(CO)N1C(=O)[C@@H]2C3C(=O)OCCC/C=C\[C@H]3OC23C=CCN(CCN2CCOCC2)C(=O)[C@@H]13 (stereo not given in full) | -0.723 | 0.384 (inactive) | -0.686 (inactive) | -3.09 (inactive) | 0.109 (inactive) | -0.0505 (inactive) | 1.01 (inactive) | 0.566 (inactive) | -0.586 | 0.0191 | -0.0949 (inactive) | -0.816 | 1.17 | -7 (inactive) | 0.248 (inactive) | -0.0469 (inactive)
CN(C)CCCC[C@@H]1NC(=O)[C@H]2C[C@@H](C(=O)NCCCCCCN)[C@@H](c3ccc(O)cc3)N2C1=O | -0.24 | -0.343 (inactive) | 0.696 (inactive) | -1.31 (inactive) | -0.338 (inactive) | 0.578 (inactive) | 0.332 (inactive) | 0.458 (inactive) | 0.683 | 0.121 | 1.38 (inactive) | 0.785 | -0.135 | -1.16 (inactive) | 0.323 (inactive) | 0.362 (inactive)
COC(=O)[C@@]1(Cc2ccccc2)[C@H]2c3cc(C(=O)N4CCCC4)n(Cc4ccc(S(C)(=O)=O)cc4)c3C[C@H]2CN1C(=O)c1ccccc1 | -0.837 | 0.912 (inactive) | -0.774 (inactive) | -0.467 (inactive) | 0.206 (inactive) | -0.33 (inactive) | -1.33 (inactive) | -0.195 (inactive) | -1.14 | -0.105 | 0.478 (inactive) | 0.215 | -1.5 | -4.67 (inactive) | 0.267 (inactive) | -0.364 (inactive)
COC(=O)[C@@]1(Cc2ccccc2)N=C(c2ccc(OCCCO)cc2)O[C@H]1c1ccccc1 | -0.882 | -2.46 (inactive) | -2.96 (inactive) | 1.14 (inactive) | 0.991 (inactive) | 1.47 (inactive) | 2.8 (inactive) | 0.608 (inactive) | -2.43 | 0.244 | 1.16 (inactive) | 0.743 | -1.92 | -4.38 (inactive) | -0.343 (inactive) | -0.094 (inactive)
COCCOC(=O)N1C(=O)[C@@]2(c3cc(C#CCC(C(=O)OC)C(=O)OC)ccc31)[C@H](C(=O)Nc1nc3ccccc3s1)[C@H]1C(=O)O[C@H](c3ccccc3)[C@H](c3ccccc3)N1[C@@H]2c1ccccc1OCCO | -0.397 | 1.3 (inactive) | -1.38 (inactive) | -0.715 (inactive) | 2.96 (inactive) | 2.8 (inactive) | 0.0871 (inactive) | 0.642 (inactive) | -0.39 | 0.109 | 1.95 (inactive) | 0.813 | -1.8 | 3.19 (inactive) | 0.0747 (inactive) | 0.233 (inactive)
O=C(CS)NCCCCCCNC(=O)[C@@H]1C[C@@H]2C(=O)NCC(=O)N2[C@@H]1c1cccc(OCCO)c1 | -0.3 | -0.419 (inactive) | -0.217 (inactive) | -0.216 (inactive) | 0.351 (inactive) | 0.752 (inactive) | 0.713 (inactive) | 1.16 (inactive) | -0.252 | 0.0346 | 0.67 (inactive) | 0.579 | 0.132 | -2.98 (inactive) | 0.376 (inactive) | 0.376 (inactive)
COCCOC(=O)N1C(=O)[C@@]2(c3cc(C#CCC(C(=O)OC)C(=O)OC)ccc31)[C@H](c1ccccc1OCCO)N1[C@H](c3ccccc3)[C@H](c3ccccc3)OC(=O)[C@H]1[C@@H]2C(=O)N1CCN(c2ncccn2)CC1 | 0.326 | 2.4 (inactive) | 1.04 (inactive) | -0.388 (inactive) | 3.18 (inactive) | 3.19 (inactive) | 0.862 (inactive) | 0.519 (inactive) | -0.83 | -0.0095 | 0.311 (inactive) | 0.62 | -2.25 | 0.271 (inactive) | -0.225 (inactive) | -0.236 (inactive)
C=C[C@H](OC)[C@@H](OC(=O)Nc1ccc(OC)cc1)c1ccc(O)c(F)c1 | -0.709 | -3.76 (inactive) | -1.78 (inactive) | -1.89 (inactive) | 1.05 (inactive) | 0.974 (inactive) | 1.41 (inactive) | 0.98 (inactive) | 1.69 | 0.0623 | -0.0346 (inactive) | -0.893 | -0.343 | -3.1 (inactive) | 0.495 (inactive) | 0.76 (inactive)
C=CCC(OC(C)=O)[C@@H]1[C@@H](N(Cc2cc3ccccc3o2)C(=O)c2cccc3ccccc23)c2cc(OCCCO)ccc2N1C(=O)c1ccc(-c2ccccc2)cc1 (stereo not given in full) | -1.11 | -0.356 (inactive) | 0.353 (inactive) | -0.0369 (inactive) | -1.27 (inactive) | -0.208 (inactive) | 0.75 (inactive) | -0.11 (inactive) | 0.03 | -0.256 | 0.277 (inactive) | 0.287 | -3.01 | -0.424 (inactive) | 0.0396 (inactive) | 0.577 (inactive)
C=CC(=C)[C@H]1Oc2ccccc2S(=O)(=O)N2CCC[C@@H]12 | -0.702 | -3 (inactive) | -0.205 (inactive) | 0.742 (inactive) | -0.389 (inactive) | -0.377 (inactive) | -0.553 (inactive) | -0.84 (inactive) | -0.973 | -0.02 | 0.323 (inactive) | -0.253 | -0.0753 | -1.9 (inactive) | 0.142 (inactive) | 0.342 (inactive)
